Screening results: PubChem, National Center for Advancing Translational Sciences (NCATS)
12-hLO inh = blocks human 12-lipoxygenase activity; P18054; purified 12-hLO, xylenol orange hydroperoxide absorbance; Potency, µM (top dose mostly 57.1 µM), for inactives: at the highest dose activity change, negative = inhibition, most hits filed as inhibitors; actives 0.12% (n = 150,000); active means well fitted inhibition curve with a large enough effect; inconclusive means small, poorly fitted or top-dose-only effect; further: potency means the concentration at half of the fitted maximal effect; nearly all actives have a fitted effect of over 55% in size
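Xylenol orange chromogenic assay: hydroperoxide from 12hLO oxidises Fe(II), giving red-shifted Fe(III)-XO absorbance. Conditions: 150 nM enzyme, 40 uM arachidonic acid, 25 mM Hepes pH 7.0, 0.01% Triton X-100, 30 min, room temperature.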
HPGD block = HPGD (human) dehydrogenase inhibition | P15428 | purified HPGD, NADH fluorescence kinetic, PGE2 substrate | Potency, µM, for the others: at the highest dose activity change, negative = inhibition, most hits filed as inhibitors | actives 4.3% (n = 150,000) | AID 894; further: potency means the concentration at half of the fitted maximal effect
Target sequence (P15428 whole entry, looked up): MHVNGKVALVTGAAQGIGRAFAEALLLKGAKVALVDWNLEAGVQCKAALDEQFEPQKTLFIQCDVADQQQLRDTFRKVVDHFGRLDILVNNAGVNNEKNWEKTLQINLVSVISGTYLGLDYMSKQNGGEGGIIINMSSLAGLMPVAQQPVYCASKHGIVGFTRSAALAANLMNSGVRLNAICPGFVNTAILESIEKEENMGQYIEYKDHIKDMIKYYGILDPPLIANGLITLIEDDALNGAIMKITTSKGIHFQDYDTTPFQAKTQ
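NADH formation kinetics: reaction with 30 uM PGE2 and 1 mM NAD+ (final), 20 nM enzyme, Tris-HCl pH 8 with Tween 20, after 15 min compound preincubation at room temperature. Fluorescence change, last versus first of five reads.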
ALDH1A1 block = ALDH1A1 (human) enzyme inhibition; actives 7.3% (n = 220,000); Potency, µM (doses to about 75.3 µM), without a hit: at the top dose activity, negative = inhibition, hits mostly inhibitors; Purified ALDH1A1, NADH fluorescence, propionaldehyde substrate;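 further: potency means the concentration at half of the fitted maximal effect; plate controls were no enzyme wells and a reference inhibitor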
PNC inhibitor = inhibitors of perinucleolar compartment assembly; PC3M PTB-GFP, PNC prevalence imaging, 16 h; stronger effect = lower value; activity change (PNC), negative = inhibition, % at 10 µM; actives 3.1% (n = 140,000); AID 2417;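 active means readout at or below -70, meaning at least 70% loss of cells showing the perinucleolar compartment, a nuclear body marking cancer cells; inconclusive means readout between -30 and a set limit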;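 further: plate controls were DMSO wells for no effect and camptothecin positive control wells for full effect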
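PC3M cells stably expressing PTB-GFP, 750–1000 cells/well, treated 16 h at 37 °C with compound (23 nl of library stock), in duplicate. After paraformaldehyde fixation and Hoechst stain, imaged at 20x; PNC prevalence scored by image analysis.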
LMNA splice mod = changes lamin A minigene splicing in HeLa cells; HeLa LMNA splicing GFP/RFP minigene ratio, 48 h; Potency, µM (top dose mostly 46.1 µM), inactives show at the highest dose ratio change, negative = inhibition, most hits filed as inhibitors; actives 0.01% (n = 200,000); active means well fitted inhibition curve with a large enough effect in the signal ratio, with a control signal flat, not every such curve was filed as active; inconclusive means small, poorly fitted or top-dose-only effect, or effect the other way, or a change in a side signal; the % refers to the signal ratio; further: potency means the concentration at half of the fitted maximal effect
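Read-out is the ratio of GFP to DsRed2 object intensity, acquired by 488 nm laser-scanning cytometry on HeLa lamin A-EGFP minigene reporter cells. Compound incubation 48 hrs at 37 °C in Opti-MEM with 2% FBS; DMSO 0.5% final.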
* marks the source's active call; other numbers are inactive results; ! = a repeat was not active; [ ] = another dose, or the depositor's remark. A selection: hits, their analogues and other compounds. The true share with any hit is near 10%. Unless noted, the call rests on the fitted dose curve; in most records, active means well fitted inhibition curve with a large enough effect (not every such curve was filed as active); inconclusive means small, poorly fitted or top-dose-only effect, or another doubt; inactive means no such curve, though single readings can be large or run the other way. Unless noted, on the % scale 0 is the no-effect control and ±100 the full control effect.

How did O=C(/C=C/c1cccc(Cl)c1)c1nc2ccccc2[nH]1 do in these assays?
12-hLO inh: 1%; HPGD block: inconclusive; ALDH1A1 block: 2.2µM*; PNC inhibitor: 39; LMNA splice mod: 17%

Results for COC(=O)c1ccc2c(=O)n(CC3CCCO3)c(SCC(=O)Nc3ccccc3OC)nc2c1 (stereo unspecified) ?
12-hLO inh: -7%; HPGD block: -12%; ALDH1A1 block: 14µM*; PNC inhibitor: inconclusive; LMNA splice mod: 8%

Results for O=C(N/N=C/c1c(F)cccc1Cl)c1ccc(Cn2cc(Br)cn2)o1 ?
12-hLO inh: -2%; HPGD block: -19%; ALDH1A1 block: -5%; PNC inhibitor: -114*; LMNA splice mod: 6%

What do the screens show for `COc1ccccc1OCCNC(=O)c1cccs1`?
12-hLO inh: 0%; HPGD block: 16µM*; ALDH1A1 block: 14%; PNC inhibitor: 53; LMNA splice mod: 2%

Results for CN=C(NC#N)Nc1ccc(C2=NNC(=O)CC2C)cc1 (stereo unspecified) ?
HPGD block: -8%; ALDH1A1 block: -2%; LMNA splice mod: inconclusive

Results for FC(F)(F)c1cc(CN2CC3(CCNCC3)C2)cc(C(F)(F)F)c1 ?
12-hLO inh: 5%; HPGD block: -9%; ALDH1A1 block: -1%

Results for Cc1nnc2sc(-c3csc4c3CCCC4)nn12 ?
12-hLO inh: 1%; HPGD block: inconclusive; ALDH1A1 block: -10%; PNC inhibitor: 42; LMNA splice mod: inconclusive

Results for CCOc1ccc(CN(CCC#N)C(=S)NC(=O)c2ccccc2)cc1 ?
12-hLO inh: 1%; HPGD block: -9%; ALDH1A1 block: inconclusive; PNC inhibitor: -13; LMNA splice mod: -12%

How did Cc1ccc(-c2cc(-c3cccc(F)c3)n[nH]2)c(O)c1 do in these assays?
12-hLO inh: -28%; HPGD block: -17%; ALDH1A1 block: 12%; PNC inhibitor: -28; LMNA splice mod: -8%

Results for Cc1[nH]c2ccccc2c1C(=O)CCl ?
ALDH1A1 block: 0.25µM*; LMNA splice mod: inconclusive

Results for COC(=O)c1ccccc1NC(=O)C1CC=CCC1C(=O)O (stereo unspecified) ?
12-hLO inh: 2%; HPGD block: -16%; ALDH1A1 block: -14%; PNC inhibitor: -26; LMNA splice mod: -12%

What do the screens show for `O=C(NNC(=O)c1sc2ccccc2c1Cl)Nc1ccc(Cl)cc1`?
12-hLO inh: -1%; HPGD block: -8%; ALDH1A1 block: 8.9µM*; PNC inhibitor: -28; LMNA splice mod: 4%

Results for COC(=O)c1sc2cccc(F)c2c1S(=O)(=O)N1CCN(c2cccc(C)c2)C(C)C1 (stereo unspecified) ?
LMNA splice mod: 0%[46 µM]

What do the screens show for `Cc1ccc(C(=O)CNc2cccc([N+](=O)[O-])c2)cc1`?
ALDH1A1 block: 13µM*

How did CN(C)C(=O)c1nnsc1Sc1ccc(Cl)cc1 do in these assays?
ALDH1A1 block: 7%; LMNA splice mod: 20%[46 µM]

What do the screens show for `COC(=O)/C(=C/c1ccco1)NC(=O)c1ccco1`?
12-hLO inh: -1%; HPGD block: -17%; ALDH1A1 block: 10µM*; PNC inhibitor: -4; LMNA splice mod: -9%

Results for Cc1onc(-c2ccccc2Cl)c1C(=O)Oc1ccccc1F ?
LMNA splice mod: 4%[46 µM]

How did O=C(NC1CC1)C1CCN(c2ncnc3c2sc2cccc(F)c23)CC1 do in these assays?
12-hLO inh: -3%; HPGD block: 16µM*; ALDH1A1 block: inconclusive; PNC inhibitor: 21; LMNA splice mod: -3%

What do the screens show for `Cn1nc(OCC(N)=O)ccc1=O`?
12-hLO inh: 3%; HPGD block: -12%; ALDH1A1 block: 3%; PNC inhibitor: -100*; LMNA splice mod: 3%

Results for Cc1cnc(C(=O)OCC(=O)c2csc(N3CCCCC3)n2)cn1 ?
12-hLO inh: -12%; HPGD block: inconclusive; ALDH1A1 block: 18µM*; PNC inhibitor: -2; LMNA splice mod: inconclusive

Results for COc1cccc(/C=N/NC(=O)C(=O)NCc2cccnc2)c1OC ?
ALDH1A1 block: 16µM*; LMNA splice mod: 16%[46 µM]

How did CC(C)Cc1c2c([nH]c(=S)c1C#N)CCCC2 do in these assays?
12-hLO inh: 1%; HPGD block: 22µM*; ALDH1A1 block: -8%; PNC inhibitor: inconclusive; LMNA splice mod: inconclusive

What do the screens show for `CC(=O)Nc1sc(NC(=O)c2ccc(Cl)cc2)nc1-c1cccs1`?
12-hLO inh: -5%; HPGD block: -19%; ALDH1A1 block: -9%; PNC inhibitor: 24; LMNA splice mod: inconclusive

What do the screens show for `CCCOC(=O)c1ccc(NC(=O)CCOc2ccccc2)cc1`?
12-hLO inh: -10%; HPGD block: -18%; ALDH1A1 block: 14µM*; PNC inhibitor: -5; LMNA splice mod: 17%

How did CC1CCN(S(=O)(=O)c2ccc3c(ccc(=O)n3CC(=O)Nc3cccc(F)c3)c2)CC1 do in these assays?
LMNA splice mod: 14%[46 µM]

Results for CCC1CN(CC(=O)NCc2cccc(Br)c2)c2ccccc2S1 (stereo unspecified) ?
LMNA splice mod: -3%[46 µM]

How did COc1ccc2c(c1)C=C(C(=O)OCc1cccnc1)CO2 do in these assays?
ALDH1A1 block: 8.9µM*

Results for COC(=O)c1ccc(NC(=S)NNC(=O)CC(C)C)cc1 ?
12-hLO inh: -1%; HPGD block: 28µM*; ALDH1A1 block: 0%; PNC inhibitor: 42; LMNA splice mod: -14%

How did CN1CCN(C(=O)c2cc3nc(-c4ccccc4)cc(C(F)(F)F)n3n2)CC1 do in these assays?
12-hLO inh: -4%; HPGD block: 10µM*; ALDH1A1 block: -5%; PNC inhibitor: 17; LMNA splice mod: inconclusive

How did O=C(NCc1ccc(Cl)cc1)c1ccc(Br)o1 do in these assays?
12-hLO inh: -4%[0.00818 µM]; HPGD block: 35µM*; ALDH1A1 block: 13µM*!; PNC inhibitor: inconclusive; LMNA splice mod: -6%

Results for Cc1cc(C)cc(OCC(=O)Nc2ccc(-c3nc4ccccc4s3)cc2)c1 ?
LMNA splice mod: -3%[46 µM]

Results for COc1ccc(NC(=O)N(C(C)C)C2CCN(C(C)=O)CC2)c(OC)c1 ?
LMNA splice mod: 2%[46 µM]

Results for Cc1cc(C)nc(SCC(=O)Nc2ccc(S(=O)(=O)Nc3onc(C)c3C)cc2)n1 ?
12-hLO inh: 4%; HPGD block: -5%; ALDH1A1 block: 26%; PNC inhibitor: 35; LMNA splice mod: 13%

What do the screens show for `CCN(/C=N/S(=O)(=O)c1ccc(Cl)cc1)CC`?
ALDH1A1 block: 9%

Results for CC(C)(CSc1ccccn1)NS(=O)(=O)c1ccc(Cl)cc1 ?
12-hLO inh: -6%; HPGD block: -8%; ALDH1A1 block: 10µM*; PNC inhibitor: -14; LMNA splice mod: -14%
